Among the data in the OligoGym collection are sensor-assay potency score (higher = more potent) values, retold here.
Note: reference of the scale not given here.

The first experiment deals with SPOCK1. The experiment in a line: pooled miR-30 sensor sort-seq; sequence = guide strand. Conditions: shRNA.
TCATAGTTCATGTCCAACTTGT had a sensor-assay potency score (higher = more potent) of 0.349.

In the case of TTGCACTTGACCAAATTCGAAG, the sensor-assay potency score (higher = more potent) is -1.14.

Sequence TTCCGCAACTCCTTGTCTGTGC had a sensor-assay potency score (higher = more potent) of 0.679.

A further experiment deals with SPOPL. The description is as above. Conditions: shRNA.
With TGTCGAAGTACACTGCACCTAT, the sensor-assay potency score (higher = more potent) is -0.0442.

Regarding TACTACTTTAACCTGTGTGTAA, the sensor-assay potency score (higher = more potent) was -0.323.

As for TCGCACATGACCTTCAGCCGTT, the sensor-assay potency score (higher = more potent) was -0.42.

The sequence TATTTGTATTAGTATGTCCTGA registered a sensor-assay potency score (higher = more potent) of -0.376.

AAATTTTACTACTTTAACCTGT displayed a sensor-assay potency score (higher = more potent) of 0.191.

Regarding TTTACTACTTTAACCTGTGTGT, the sensor-assay potency score (higher = more potent) is -0.00218.

TTAACCTGTGTGTAACACCAGC returned a sensor-assay potency score (higher = more potent) of -0.559.

As to TGTAACACCAGCTTTCTGCTAT, the sensor-assay potency score (higher = more potent) worked out at 0.257.

Take TAAAAACTGGAGATCGAGCTGC: the sensor-assay potency score (higher = more potent) was determined as 0.265.

In turn, TTGAACTTTTTAACACTTCACC came in with a sensor-assay potency score (higher = more potent) of -1.27.

For the sequence TTTTGCTCGAACTTCACTTTTG, the sensor-assay potency score (higher = more potent) is -1.29.

TTCTTCGCACATGACCTTCAGC: the sensor-assay potency score (higher = more potent) is -0.607.

A further experiment addresses SPRR2B. Described as above. The settings on record: shRNA.
For the sequence TTAGAAAGGAAACCTTTTGCTA, the sensor-assay potency score (higher = more potent) is -0.743.

For TCTTTCTGCTGAAGCTCTGGGA, the sensor-assay potency score (higher = more potent) was -0.772.

TATGAATCCATGATAAGCTTTG: the sensor-assay potency score (higher = more potent) is -0.839.

For the sequence TTCCCAGGCACACAGCTGCAGC, the sensor-assay potency score (higher = more potent) is -1.61.

As for TTTGCTATCAGGGAACATCATG, the sensor-assay potency score (higher = more potent) is -1.04.

Turning to TCCATGATAAGCTTTGATGAGA, the sensor-assay potency score (higher = more potent) was -1.51.

TTGCTATCAGGGAACATCATGG showed a sensor-assay potency score (higher = more potent) of -0.524.

With TAAGGGGAAAGAAGCTCCCTAT, the sensor-assay potency score (higher = more potent) was -0.405.

TCTGGGAACTGACAAAGCCAAG yielded a sensor-assay potency score (higher = more potent) of -1.68.

The sequence TGAAGCTCTGGGAACTGACAAA came in with a sensor-assay potency score (higher = more potent) of -1.43.

ATACTTTGGCTGGCAGGGTGGG showed a sensor-assay potency score (higher = more potent) of -1.37.

Take TTGCACAGGTGGTAGAAGCTCA: the sensor-assay potency score (higher = more potent) is -0.478.

A further experiment deals with SPSB2. The description is as above. The settings on record: shRNA.
TTGAATAGCCCCTCTTACCCCG: the sensor-assay potency score (higher = more potent) was -0.468.

TTGATTTCCGCAGAGCTTGGGT showed a sensor-assay potency score (higher = more potent) of -0.0773.

Take ATGTTCTCTGAACAGTCTTTGG: the sensor-assay potency score (higher = more potent) was -1.78.

As for TTCTCTGAACAGTCTTTGGGGT, the sensor-assay potency score (higher = more potent) is -0.466.

TTGACCTCGATGTTCTCTGAAC displayed a sensor-assay potency score (higher = more potent) of -1.03.

As to TTGCTCTGATGGTACAGCTTCC, the sensor-assay potency score (higher = more potent) was -0.719.

For TAGTGGTCAGTCTGCAGCGGGG, the sensor-assay potency score (higher = more potent) is -1.67.

Regarding TCTCTCTGGCACCTCCAGCTGC, the sensor-assay potency score (higher = more potent) was -1.35.

In turn, TTTGGGGTTCCAACCGTGGCGC registered a sensor-assay potency score (higher = more potent) of -1.17.

With TTGTGGCGCACACACAGGCGGC, the sensor-assay potency score (higher = more potent) was -1.68.

The sequence TAGCGTAGCCCAGAGTTCCCTC had a sensor-assay potency score (higher = more potent) of -0.633.

Take TAGCAGACTGTCATAGCCTTGA: the sensor-assay potency score (higher = more potent) was -0.29.
